Over roughly 4,100 sequences, “arbitrary fluorescence units” has its median near 780; the highest 2% begin near 22,000. The sample holds the highest values, similar sequences and a random draw of the others, so the mix is not that of the screen.

For the assay, the target named is T1, ETS1 (UniProt P14921).
T1 sequence: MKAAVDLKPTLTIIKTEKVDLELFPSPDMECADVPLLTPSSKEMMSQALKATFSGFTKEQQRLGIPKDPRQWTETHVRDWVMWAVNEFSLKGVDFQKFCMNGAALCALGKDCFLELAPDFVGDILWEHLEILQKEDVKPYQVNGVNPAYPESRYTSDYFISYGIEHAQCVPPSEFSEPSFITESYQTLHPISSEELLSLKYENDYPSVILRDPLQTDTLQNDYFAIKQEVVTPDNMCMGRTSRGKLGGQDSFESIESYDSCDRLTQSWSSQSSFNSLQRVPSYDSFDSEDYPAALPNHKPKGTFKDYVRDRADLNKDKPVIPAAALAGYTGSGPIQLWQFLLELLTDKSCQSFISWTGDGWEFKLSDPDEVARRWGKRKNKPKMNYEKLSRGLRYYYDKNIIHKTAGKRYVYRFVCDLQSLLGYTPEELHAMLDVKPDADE
Briefly: ETS1 binding intensity (PBM fluorescence), ETS1 alone (arbitrary fluorescence units); higher = stronger binding. Conditions: ETS1 concentration 1 nM; RUNX1 concentration 0 nM. An outline of the steps:
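Recombinant full-length human ETS1 was applied at 1 nM, without RUNX1, to double-stranded Agilent 4 × 180k arrays of 36-bp genomic probes carrying a mutated RUNX1 partner site, following standard PBM protocols. Detection used an anti-ETS1 antibody (Cell Signaling Technology 14069) and an Alexa488-conjugated secondary antibody, with scanning on a GenePix 4400A. Each sequence was printed as four replicate spots. Binding level is the spot fluorescence intensity, summarised across replicates and not normalised.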
AGCTTCCTGTTTGGCCTTGCTGATGTCACCCCATTA displayed an ETS1 binding intensity of 27600.

GGACGCTTCCGGTGGAAGGGAGCTGTTACGGGGCTT: the ETS1 binding intensity turned out to be 32900.

In turn, GCACTTCCGGAGCCGGGCGTCTACAGGCCGAGGCCA displayed an ETS1 binding intensity of 28500.

TGGGGCCTTGTTATCACAGCACTTCCTGTTTGCTTT showed an ETS1 binding intensity of 7990.

As for GCACCACCGGAAGTAGGGCTCAACCTCCGCTCATTT, the ETS1 binding intensity was found to be 24400.

The sequence CCATTGGCGGGCGGCTTGAATGACGGAAGTGACGGC displayed an ETS1 binding intensity of 872.

Regarding GAAGAGACTCCCGCCACCTTGGCCGTTTCCCCTGAT, the ETS1 binding intensity turned out to be 318.

Take CTGTCGTGACCCGGCAGGAGTAGCGTCGGAAGCAAT: the ETS1 binding intensity worked out at 403.

The sequence AGGGGCAGAGCACAGCACCACCGGAAGTAGGGCTCA came in with an ETS1 binding intensity of 9450.

Consider CACTTCCTGTCAAAGCCAGTTCCTTAGCCGCTTAGG, for which the ETS1 binding intensity came to 45000.

As for CGCCTCATTTCCTGTGCAACTGCTGTAAAAATAGGA, the ETS1 binding intensity came out at 22400.

The sequence TATCATTTTTACGACAGAGGTACAGGAAATTGTTTC came in with an ETS1 binding intensity of 733.

CACGGAGCCACTTCCGGCGGCTGTGAGCGCAAAACC came in with an ETS1 binding intensity of 35500.

As to TTCACGCTCCGTAAGCTCGCTCCTTCCGGGACGCAG, the ETS1 binding intensity was 643.

Sequence CGGGCACGTCCTACGGCAGCAACGTCCGCCGCGCCG registered an ETS1 binding intensity of 540.

The sequence GGCGGCTGTGAGCGCAAAACCCAAAACTTCCGATGG returned an ETS1 binding intensity of 452.

GTCCCCTCGGTGTCACAGCAATATCCGTTCTTTGAT registered an ETS1 binding intensity of 1190.

In turn, CTTGACTTAACTACAAGACAGGATGGGTTGATGAAG displayed an ETS1 binding intensity of 426.

GGGTCCTTCCGGGTTTTGTGTCGAATCTACGGCGGC showed an ETS1 binding intensity of 7400.

In turn, GCGGGGCGTGTCCACGCACTTCCGGTTTTCTCGAAA displayed an ETS1 binding intensity of 28700.

With CGGAGCCCAACGACCGGCACTTCCGGGGGGCGGGTG, the ETS1 binding intensity was 5010.

TTCTCTGGGGACAATTAGGGTTTCTGGGTTTCCTGA displayed an ETS1 binding intensity of 457.

In the case of GAGGGCTGCTTCCTGCTCTGTGGAGGCCGCTGAGGG, the ETS1 binding intensity amounted to 6710.

The sequence CGCCCCGGCAGCCGCCCACGTCCGGGGGCCAGGCCT registered an ETS1 binding intensity of 802.

On to AGTTGCTAAGGAAATGACTGCCTGCAGCGCCTGGCC, for which the ETS1 binding intensity was determined as 610.

In turn, GAGAACTTCCGGTGCGCTCCCCGGGACTGCAGTCCC showed an ETS1 binding intensity of 46000.

Sequence TGCGCTCGATTGTGAGCGGGGGCGGAAAGAGGCGCC displayed an ETS1 binding intensity of 471.

The sequence CCTGGGGGGCCGGAAGCCCCGCTTCGGCCCCAGCCC came in with an ETS1 binding intensity of 2820.

As to TCCTGGCTGCCCCCAAGGCCAGGAAGAGCGAAAACA, the ETS1 binding intensity stood at 434.

In the case of AAAGCATTTCCTGCCTTGACTTAACTACAAGACAGG, the ETS1 binding intensity was found to be 25700.

Sequence ATGGAAAGGAAGTCGGTGGGAATCCGCCTCAGCGGT registered an ETS1 binding intensity of 1590.

The sequence GTGGGGCGGGCTTCCGGCGCTCCCACCGTGAGCCGA yielded an ETS1 binding intensity of 8140.

On to CGACGTCACTTCCGCTGGTTCAAGCACCGTGAGACT, for which the ETS1 binding intensity was determined as 21400.

On to CTCCTGGGCTTGTAGTTAGAACATCCTGCAGCAAAG, for which the ETS1 binding intensity was determined as 1130.

TTCTGCTACATCCTGCCCACTCCCTGTGACTTCCAC registered an ETS1 binding intensity of 9350.

Regarding AAGCTTCCTGGCCCTTTAAAAATGGAGGTTCCGCAC, the ETS1 binding intensity came to 4840.

In turn, ACCTTCGCCGCTGTCCCCAGCCTCTTCCTGTCCCGG had an ETS1 binding intensity of 1130.

For AAACCAGAGGAAGTGGATTCCAACTACAAACCTCAC, the ETS1 binding intensity was 1830.

With GAAGTCACATCCTGTCTGTTGGGGCAGGGCACAGAG, the ETS1 binding intensity was 23500.

On to CCGAGCGCATTTTACGTGGTGCTGCATTTCCGGTAG, for which the ETS1 binding intensity is 3930.

Consider TGGCGGGAGAACTTCCCCCTGTGCGCTCGCGACGTG, for which the ETS1 binding intensity is 775.

For the sequence ACAAAAAAATCACACACCCAACGGAAACCATAGAGA, the ETS1 binding intensity was determined as 669.

Turning to AATGAGCCCCAGAACCCTTTTCCTTCCGGCCTGTGC, the ETS1 binding intensity worked out at 1520.

Consider GGACCGGAAGTAGGTTTCTACCCGAGCGCATTTTAC, for which the ETS1 binding intensity was found to be 27600.

As to AGCTTTTCTGAGAGCGCGGGCAGGATGTGACCTCCC, the ETS1 binding intensity amounted to 675.

For the sequence CCTGACTTCCTCCTCCCCCTCCCGCCCCAATTCCGC, the ETS1 binding intensity is 4620.

TTTATCCTTATTTCCTGGCTTCGCCTACAAGCACAG registered an ETS1 binding intensity of 5090.

The sequence CGGGACAGCGACGGGCCAGGTGACCGGAAGAGGCCG showed an ETS1 binding intensity of 1770.

In turn, GACTTCCTGTTGAAGATTGGCCTCTTCGGTAGCACA showed an ETS1 binding intensity of 44600.

CTGCCCATCGCTGTTAACTTTTCCGCCTCCTTAAAG gave an ETS1 binding intensity of 492.

For CCCACCTCGGCCCACGCCGAGCGTGGCGGAACAGCT, the ETS1 binding intensity was 385.

ACTCACTTCCGTTTAGCTTATCAACTACCAAGAGAC yielded an ETS1 binding intensity of 35500.

As for AGCGCTTCCTGGCTCCGGCCCCGCCCCTGCAGTCGG, the ETS1 binding intensity is 6440.

Turning to CCGCCCACTTCCGTGTGGCCGCCGATTGGTCTTGCC, the ETS1 binding intensity is 7350.

In turn, GTCCTCTTCCTGTCCCCCAGGTGGGCATGTGATTTG came in with an ETS1 binding intensity of 6800.

For the sequence CGGGAATCCACGGAATTTACTGCCGGAAGTTCGGCG, the ETS1 binding intensity came out at 2700.

Take CTCCAAGCCCAGAGAGCACCCCTTCCTGCCCGGACA: the ETS1 binding intensity is 737.

For CTTAGCGGAAGAGGCGTGACCCAGGCGTACCCCAGG, the ETS1 binding intensity is 1380.

On to CCCCTCACTTCCCTCAACCCTTCCCATAAACTGGGA, for which the ETS1 binding intensity amounted to 1620.

Sequence AAGGTCGAGGTCTCGGCTTCCCCGGAACTTTTTGCT gave an ETS1 binding intensity of 295.

As to TGGCCTCTTCGGCCCTGGCCTTGACTTCCTTTCCTC, the ETS1 binding intensity turned out to be 362.

For AGACCCTGTTGTCACATGGCAGGAAGTCTGCAGGTT, the ETS1 binding intensity came out at 1060.

The sequence CTCTGCTTCCTGTCTTTGAATGCCTCTGTGATTTTC registered an ETS1 binding intensity of 13400.

ACCAAGTTTCGGGCAGGATCTTCCTGTAGTTTGCCT yielded an ETS1 binding intensity of 566.

For CGAGAACGGCGCCACTGAGGAACCGGAAACAAGCCA, the ETS1 binding intensity is 3230.

GTCTTACTTCCTGTCCCCGCCCACCTCGACTGTCTT displayed an ETS1 binding intensity of 22700.

Sequence TAGGTCACCTCCGCGACACAGCAACGGAAGTAGGGT had an ETS1 binding intensity of 1110.

TAGGTTTGGGGTAGAAGCTGCAGGAACTTCCTGTCC returned an ETS1 binding intensity of 1710.

For CGGGAGCGGCCGAAGTGACGACTTCCGGGATGCTCC, the ETS1 binding intensity came to 7380.

Sequence CCTGCTGTGACTTCGGCTGTTTTCCTGGCCTGTGAG came in with an ETS1 binding intensity of 387.

As for GCGGAGCTTGTAGGCCAGGAGGACTTCCGGGTGGGT, the ETS1 binding intensity amounted to 2220.

Sequence TTTCCACTTCCTGTTCTACTTGGGGCTACTGACTCA showed an ETS1 binding intensity of 25500.

The sequence GCCGCTGGGTAGGCGGAAGTAGCCGCTGGCATGGCA yielded an ETS1 binding intensity of 2800.

In the case of AGAAAACTACATTCAATTCTCTTTACACAGGATGTT, the ETS1 binding intensity was 661.

For GTGCAACTGCTGTAAAAATAGGAAGTGGGGGAGGAG, the ETS1 binding intensity stood at 861.

Sequence CACCCTCACGGAAACAGCTGTGTGTAAGCACCTCCA displayed an ETS1 binding intensity of 585.

Sequence CCCACTTCCTGTCCCTGCATGCTCTGGGGCAGGCAG showed an ETS1 binding intensity of 31100.

In turn, GGTCCAGGAAGACGTCAAGGGCTTGGATTTGTAAAC yielded an ETS1 binding intensity of 437.

For CATCTGTTGTCTCCTTGAAGTCACATCCCACAGGAG, the ETS1 binding intensity came out at 438.

The values are drawn from the supplement of paper PMC10681739.
